High-throughput results: PubChem, National Center for Advancing Translational Sciences (NCATS)
PMP22 txn = Cell-based coincidence reporter assay to measure PMP22 gene transcription in S16 Pmp22-F2sN cells - Primary screen. hit rate 2% among 43,000. S16 Pmp22-F2sN Schwann cells, FLuc/NLuc coincidence luminescence, 24 h. Potency, µM (doses to about 57.5 µM), for inactives: at the highest dose activity change, negative = inhibition, usual class: inhibitors. AID 1508649, 2021; active means clear falling dose curves in both reporters; inconclusive means both reporters move, but less clearly or upward; inactive means either reporter flat; the % is the NLuc reporter signal; further: potency means the concentration at half of the fitted maximal effect; on the % scale 0 is the no-effect control and ±100 the full control effect
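Transcriptional readout in edited S16(c9) cells: two luciferases reported from the Pmp22 locus, measured in turn after 24 h compound incubation.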
S16 F2sN tox = Cell viability qHTS assay in S16 Pmp22-F2sN cells. S16 Pmp22-F2sN Schwann cells (luciferase reporters placed in the Pmp22 gene) viability, CellTiter-Glo, 24 h. Potency, µM (top dose mostly 57.5 µM), for the others: at the top dose activity change, negative = cytotoxicity, usual class: cytotoxic. hit rate 0.48% among 43,000; further: potency means the concentration at half of the fitted maximal effect; on the % scale 0 is the no-effect control and ±100 the full control effect; nearly all actives have a fitted effect of over 65% in size
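Rat S16 Schwann reporter line, 24 h treatment with library compounds delivered at 23 nL per well. Cell viability by CellTiter-Glo luminescence.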
GALC G270D up = A Novel Cell-Based Assay to Identify Small Molecules for B -Galactocerebrosidase; P54803; 145M-Twi-hGALC-G270D cells, HMU-beta-Gal fluorescence, 48 h; Potency, µM (series often up to 57.5 µM), actives largely listed as activators; hit rate 0.1% among 45,000; AID 1159614, 2016; further: potency means the concentration at half of the fitted maximal effect; 0% is about no effect; nearly all actives have a fitted effect of over 65% in size
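qHTS, 1536-well; 145M-Twi-hGALC-G270D cells (WT line also made) in DMEM/F12 + 10% FBS; compound incubation on live cells; HMU-β-gal 0.1 mM final, pH 5.2, NaTC; carbonate stop; fluorescence increase = enhanced residual activity.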
pS6 MEF inh = Acumen qHTS Assay for Inhibitors of the mTORC1 Signaling Pathway in MEF (Tsc2-/-, p53-/-) Cells: Sytravon; Tsc2-/- p53-/- MEF, phospho-rpS6 immunofluorescence/PI, 24 h; Potency, µM (doses to about 38.3 µM), without a hit: top-dose activity change, negative = inhibition, most hits filed as inhibitors; hit rate 0.78% among 44,000; AID 493208, 2011;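 further: potency means the concentration at half of the fitted maximal effect; plate controls were DMSO for no effect and rapamycin for full effect; nearly all actives have a fitted effect of over 50% in size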
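Read-out: phospho-S6 Alexa-488 intensity over PI intensity per well, scored as % active cells using thresholds from rapamycin (7.5 nM) and DMSO controls. Tsc2-/-, p53-/- MEFs exposed to compound for 24 h; PI cell count recorded as viability.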
NLuc sat counter = Biochemical NLuc saturation counterscreen for small molecule modulators of PMP22 gene expression - Nano-Glo assay. shares compounds with PMP22 txn. Secreted NLuc enzyme (filtered S16 cell medium), Nano-Glo luminescence. Potency, µM (top dose mostly 57.5 µM), for the others: top-dose activity change, negative = inhibition, actives largely listed as inhibitors. hit rate 4% among 690; further: potency means the concentration at half of the fitted maximal effect; on the % scale 0 is the no-effect control and ±100 the full control effect
NLuc Km ctr = Biochemical coelenterazine-based NLuc counterscreen for small molecule modulators of PMP22 gene expression - Km assay; shares compounds with PMP22 txn; secreted NLuc enzyme, coelenterazine luminescence, Km conditions; Potency, µM (highest dose often 57.5 µM), for the others: top-dose activity change, negative = inhibition, usual class: inhibitors; hit rate 5% among 690; AID 1508639, 2021; further: potency means the concentration at half of the fitted maximal effect; on the % scale 0 is the no-effect control and ±100 the full control effect
FLuc ctr PMP22 = Biochemical FLuc counterscreen for small molecule modulators of PMP22 gene expression. purified P. pyralis FLuc, luminescence, 10 min. shares compounds with PMP22 txn. 690 tested, under 10 active. Potency, µM (doses to about 57.5 µM), without a hit: at the top dose activity, negative = inhibition, most hits filed as inhibitors. AID 1508640, 2021; further: % of control where 0% means no effect
Target sequence (P08659 whole entry, looked up): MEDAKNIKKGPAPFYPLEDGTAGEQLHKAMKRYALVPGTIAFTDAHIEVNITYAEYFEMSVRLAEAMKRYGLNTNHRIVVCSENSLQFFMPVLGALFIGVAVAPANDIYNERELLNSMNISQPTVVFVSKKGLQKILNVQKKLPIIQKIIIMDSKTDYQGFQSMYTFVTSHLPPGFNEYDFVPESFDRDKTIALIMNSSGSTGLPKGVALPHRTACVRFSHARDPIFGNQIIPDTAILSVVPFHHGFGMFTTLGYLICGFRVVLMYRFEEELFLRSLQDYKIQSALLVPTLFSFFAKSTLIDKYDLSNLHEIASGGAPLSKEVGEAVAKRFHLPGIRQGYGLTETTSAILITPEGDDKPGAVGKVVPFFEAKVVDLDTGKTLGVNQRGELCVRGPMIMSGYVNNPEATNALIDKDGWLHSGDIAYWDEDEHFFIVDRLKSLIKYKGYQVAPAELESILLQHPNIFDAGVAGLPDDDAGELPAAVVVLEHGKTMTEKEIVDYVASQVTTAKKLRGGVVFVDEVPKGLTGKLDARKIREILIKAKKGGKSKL
S16 viab conf = Cell viability qHTS assay in S16 Pmp22-F2sN cells - Confirmatory screen | shares compounds with PMP22 txn | S16 Schwann cells viability, CellTiter-Glo ATP luminescence, 24 h | Potency, µM (titrated, usually from 57.5 µM), without a hit: at the highest dose activity change, negative = viability loss, hits mostly cytotoxic | hit rate 7% among 690 | AID 1508641, 2021; further: potency means the concentration at half of the fitted maximal effect; on the % scale 0 is the no-effect control and ±100 the full control effect
PMP22 txn conf = Cell-based coincidence reporter assay to measure PMP22 gene transcription in S16 Pmp22-F2sN cells - Confirmatory screen; shares compounds with PMP22 txn; S16 Schwann cells Pmp22-F2sN, dual luciferase, 24 h; Potency, µM (highest dose often 57.5 µM), inactives show at the highest dose activity change, negative = inhibition, hits mostly inhibitors; hit rate 22% among 690; AID 1508646, 2021; active means clear falling dose curves in both reporters; inconclusive means both reporters move, but less clearly or upward; inactive means either reporter flat; the % is the FLuc reporter signal; further: potency means the concentration at half of the fitted maximal effect
* marks the source's active call; other numbers are inactive results; i = inactive; ? = inconclusive; · = not tested or not shown. Most compounds without a hit are left out; they make up all but 2.8% or so of the library. Unless noted, the call rests on the fitted dose curve; in most records, active means well fitted curve in the direction sought with a large enough effect; inconclusive means small, poorly fitted or top-dose-only effect, or another doubt; inactive means no such curve, though single readings can be large; an effect the other way counts as inactive or inconclusive.

SMILES	PMP22 txn	S16 F2sN tox	GALC G270D up	pS6 MEF inh	NLuc sat counter	NLuc Km ctr	FLuc ctr PMP22	S16 viab conf	PMP22 txn conf
COc1cccc(N2CCN(C(=O)c3ccc(Cn4c(=O)[nH]c5cc(OC)c(OC)cc5c4=O)cc3)CC2)c1	?	-26%	i	-2%	·	·	·	·	·
O=C(c1ccccc1)N1CCCC(c2nc3c(nnn3Cc3ccc(F)cc3F)c(=O)[nH]2)C1 (stereo not given)	?	?	i	-1%	·	·	·	·	·
Clc1ccc(-c2noc3ncnc(N4CCCCC4)c23)cc1	12µM*	-21%	i	-24%	-7%	5%	-5%	-7%	-38%
Cc1ccc(Cl)cc1N1CCN(CCCNc2ncnc3onc(-c4ccc(Cl)cc4)c23)CC1	14µM*	4%	i	-2%	-7%	7%	-9%	5%	?
Cc1cc(Br)cc2c1N(Cc1ccccc1OC(C)C)C(=O)C2=O	9.5µM*	?	i	?	?	?	-21%	?	15µM*
Cc1ccccc1C(=O)Nc1ccc(C(=O)N2CCCC(N(C)C)c3ccccc32)cc1 (stereo not given)	·	·	i	·	·	·	·	·	·
CCCCCCOc1ccc(/C=C/C(=O)Nc2sc3c(c2C(=O)OC)CCC3)cc1OC	7µM*	?	i	10%	-1%	-3%	-11%	11%	39%
CCOc1ccccc1NC(=O)c1c(NC(=O)COc2ccc(Cl)cc2)sc2c1CCCCC2	-2%	3%	i	10%	·	·	·	·	·
COc1ccccc1N1CCN(CCCNC(=O)c2nnc(Cc3ccc(F)cc3Cl)o2)CC1	?	-19%	i	-9%	·	·	·	·	·
Cc1ccccc1CCNC(=O)c1ccc2c(c1)nc1n2CCC(C)C1 (stereo not given)	?	22%	i	4%	·	·	·	·	·
COc1ccc(OC)c(NC(=O)c2c(NCc3sccc3C)sc3c2CCCCC3)c1	11µM*	-10%	i	-14%	?	14µM*	-11%	?	-24%
C[C@@H](O)[C@H]1C(=O)N2C(C(=O)O)=C([C@H]3CCCO3)S[C@H]12	·	·	i	·	·	·	·	·	·
Cc1ccc(-n2c(=O)c3ccc(C(=O)NCc4ccccc4Cl)cc3n(CC(=O)Nc3cccc(Cl)c3)c2=O)cc1	?	?	i	1%	·	·	·	·	·
CC(C)OCCCNC(=O)c1ccc(Cn2c(=O)c3cccn3c3cccnc32)cc1	0%	-3%	i	-1%	·	·	·	·	·
CCOc1ccccc1/C=C/c1onc(C)c1S(=O)(=O)N1CCC(C(=O)N(CC)CC)CC1	?	?	i	-5%	·	·	·	·	·
COc1ccc(C2=C(C)C(=NCCCN3CCN(c4cc(C)ccc4C)CC3)NS2(=O)=O)cc1	15µM*	1%	i	-4%	-7%	-2%	2%	-5%	?
